PLK1 PBD inh – blocks phosphopeptide binding to human PLK1 polo-box domain; P53350; Plk1 PBD binding of FITC phosphopeptide, fluorescence polarization; Potency, µM, for the others: max response, negative = inhibition, most hits filed as inhibitors; 360,000 compounds, 2.8% hits; AID 720504; further: series mostly up to about 57 µM; on the % scale 0 is the no-effect control and ±100 the full control effect; nearly all actives have a fitted effect of over 65% in size
GLS inh – glutaminase GLS (human) inhibition | O94925 | GLS enzymatic activity, qHTS titration | Potency, µM (highest dose often 45.5 µM), for inactives: top-dose activity change, negative = inhibition, usual class: inhibitors | 410,000 compounds, 0.21% hits | AID 624170; further: on the % scale 0 is the no-effect control and ±100 the full control effect
Target sequence (O94925 whole entry, looked up): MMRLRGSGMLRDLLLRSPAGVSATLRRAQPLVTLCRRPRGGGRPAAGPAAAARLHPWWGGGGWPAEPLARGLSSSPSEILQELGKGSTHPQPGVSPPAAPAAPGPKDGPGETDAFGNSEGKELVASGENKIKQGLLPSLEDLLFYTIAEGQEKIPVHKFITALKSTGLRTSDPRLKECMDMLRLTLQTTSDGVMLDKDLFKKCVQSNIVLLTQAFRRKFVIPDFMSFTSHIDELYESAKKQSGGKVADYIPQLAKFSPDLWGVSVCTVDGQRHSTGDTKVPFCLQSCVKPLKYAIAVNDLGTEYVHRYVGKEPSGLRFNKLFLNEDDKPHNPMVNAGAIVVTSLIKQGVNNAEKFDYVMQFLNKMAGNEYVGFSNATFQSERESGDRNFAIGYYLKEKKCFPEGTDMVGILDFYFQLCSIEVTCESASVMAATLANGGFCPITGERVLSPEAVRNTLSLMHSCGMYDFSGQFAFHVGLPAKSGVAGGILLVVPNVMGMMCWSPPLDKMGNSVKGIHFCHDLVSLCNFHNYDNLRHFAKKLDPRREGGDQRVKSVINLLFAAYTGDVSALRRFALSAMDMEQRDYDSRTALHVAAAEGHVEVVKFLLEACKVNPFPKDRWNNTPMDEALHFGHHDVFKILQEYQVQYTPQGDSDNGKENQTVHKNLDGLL
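Coupled fluorescence readout: glutamate oxidase/HRP/Amplex Red detect glutamate formed by hKGA from L-glutamine (1 mM solution added). Buffer 45 mM KH2PO4 pH 8.2, 0.02% Tween-20; reads at t0 and 30 min RT.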
Mito fusion yeast – inhibitors of mitochondrial division or activators of mitochondrial fusion; S. cerevisiae fusion-defective mutant growth rescue, CellTiterGlo 48 h; Potency, µM (titrated, usually from 46.1 µM), inactives show at the top dose growth rescue (activation), actives largely listed as activators; 320,000 compounds, 0.23% hits; AID 485298; further: % of control where 0% means no effect; nearly all actives have a fitted effect of over 45% in size
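Temperature-sensitive fusion-defective S. cerevisiae (e.g. fzo1-1, mgm1-5) were grown with compound in YPEG medium (3% ethanol, 3% glycerol) for 48 hours at 37C. Growth rescue was measured as viability by CellTiterGlo luminescence after 10 minutes at ambient.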
VDR inh – blocks the human vitamin D receptor; P11473; VDR-SRC2-3 peptide fluorescence polarization, 2 h; Potency, µM, for the others: max response, negative = inhibition, hits mostly inhibitors; 400,000 compounds, 0.93% hits; AID 504847; further: on the % scale 0 is the no-effect control and ±100 the full control effect
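Signal is fluorescence polarization, reporting how far test compounds block the interaction of VDR with the SRC2-3 coregulator peptide after a 2 h room-temperature incubation.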
PKM2 act – PKM2 (human) enzyme activation. P14618. purified PKM2, Kinase-Glo ATP luminescence, activation; response scale: 0% is enzyme alone, no compound. Potency, µM (titrated, usually from 57.5 µM), inactives show top-dose activation, usual class: activators. 260,000 compounds, 0.34% hits. AID 1631; further: on the % scale 0 is the no-effect control and ±100 the full control effect; nearly all actives have a fitted effect of over 55% in size
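Kinase-Glo luminescence reports ATP generated from ADP (0.1 mM) and PEP (0.5 mM) by purified hPK-M2 after 1 h at room temperature, pH 7.2 imidazole buffer; intermediate enzyme activity allows detecting inhibitors and activators.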
KAT2A inh – GCN5L2 (KAT2A) acetyltransferase inhibition. Q92830. GCN5L2 HAT assay, ThioGlo1 CoA-SH fluorescence. Potency, µM (titrated, usually from 58.9 µM), for inactives: at the top dose activity change, negative = inhibition, usual class: inhibitors. 390,000 compounds, 0.21% hits; further: on the % scale 0 is the no-effect control and ±100 the full control effect
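ThioGlo1-coupled HAT assay: 20nM GCN5L2, 70uM acetyl-CoA, 75uM H3(1-25) peptide, pH 7.5. Fluorescence read at 340/540nm at start and after 20 min at room temperature.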
Numbers without * were called inactive; ? = inconclusive; . = not tested or not shown. Shown are actives, neighbours in structure and some others; about 3.4% of the full set was active somewhere. The call rests on the fitted dose curve; in most records, active means well fitted curve in the direction sought with a large enough effect; inconclusive means small, poorly fitted or top-dose-only effect, or another doubt; inactive means no such curve, though single readings can be large; an effect the other way counts as inactive or inconclusive. Potency means the concentration at half of the fitted maximal effect.

SMILES	PLK1 PBD inh	GLS inh	Mito fusion yeast	VDR inh	PKM2 act	KAT2A inh
CC(C)CCNC(=O)Nc1cc(C(=O)NCc2cccc(F)c2)ccc1N1CCCC1	.	-6%	.	3%	.	-4%
C#CCOCCOCCOCCNc1nc(N2CCN(C(=O)C([C@@H](C)O)n3cc([C@@H](N)CCCCN)nn3)CC2)nc(N2CCN(C(=O)C([C@@H](C)O)n3cc([C@@H](N)CCCCN)nn3)CC2)n1 (stereo not given in full)	4%	4%	.	-6%	.	-3%
O=C(O)CCCN1C(=O)/C(=C\c2ccc(-c3nc4ccccc4s3)o2)SC1=S	11µM*	?	2%	?	0%	?
CCOc1ccccc1NC(=O)CCS(=O)(=O)c1ccc2c(c1)CC(C)N2C(C)=O (stereo not given)	?	0%	-1%	8%	.	-11%
COCCCNc1oc(-c2ccccc2F)nc1C#N	24µM*	12%	-4%	?	-1%	-1%
CCCNC(=O)c1nc(C)n(-c2cc(Cl)cc(Cl)c2)n1	-22%	3%	-2%	10%	-6%	-9%
O=S(=O)(O)Sc1ccccc1	6µM*	7%	.	.	.	.
CN1CCN(C(c2ccc(F)cc2)c2ccc3cccnc3c2O)CC1 (stereo not given)	?	-8%	.	-17%	.	.
C=C1C2CC[C@@]3(C)C(c4ccoc4)OC(=O)C[C@@]13OC1CC(=O)C(C)(C)C(CC(=O)OC)[C@]12C (stereo not given in full)	.	.	.	-8%	.	-3%
CN1/C(=C\C(=O)c2cncc(Br)c2)C(C)(C)c2ccccc21	-4%	4%	?	6%	-8%	-5%
O=C(Nc1ccc2nc(-c3ccco3)c(-c3ccco3)nc2c1)N1CCCC1	.	.	.	71µM*	.	.
Cc1ccc(/C(=C\CN2CCCC2)c2cccc(/C=C/C(=O)O)n2)cc1	.	3%	.	.	.	.
CC(=O)c1c(C)[nH]c(C(=O)OCC(=O)NC(C)c2ccccc2)c1C (stereo not given)	-9%	-1%	.	.	.	.
O=C(CSc1nccn(-c2ccc3c(c2)OCCO3)c1=O)Nc1ccccc1	21µM*	14%	9%	?	.	2%
O=C(Nc1nnc(SCc2ccc(Cl)cc2)s1)c1ccco1	3µM*	?	1%	?	-1%	-22%
COc1ccc(CCNc2nc(-c3ccc(F)cc3)c(CC(=O)O)s2)cc1OC	8.4µM*	11µM*	-3%	79µM*	-8%	-6%
N#Cc1ccccc1OCC(=O)Nc1nc(-c2ccccn2)cs1	27µM*	-7%	.	.	.	.
CC1Cc2ccccc2N1Cc1cc(=O)n2ccsc2n1 (stereo not given)	24µM*	?	0%	-13%	0%	-10%
COc1cc(-c2n[nH]c(=S)n2/N=C/c2cccn2C)cc(OC)c1OC	-7%	?	8%	3%	6%	-7%
CN(C)/C=C1/NC(=S)NC1=O	-5%	10µM*	-2%	4%	-1%	-4%
Cc1ccc(C)c(NC(=O)Cn2c(=O)n(Cc3ccc4c(c3)OCO4)c(=O)c3ccccc32)c1	.	-1%	.	-3%	.	-3%
Cc1ccc(S(=O)(=O)n2nc(C)c(C#N)c2N)cc1	27µM*	9%	0%	?	17%	-7%
O=c1[nH]c2ccccc2nc1/C=C/c1ccc(Cl)cc1	3.4µM*	?	-3%	22µM*	-4%	-5%
O=S(=O)(c1cccc(Cl)c1)N1CCN(c2nc(-c3ccccc3)nc3ccccc23)CC1	.	.	.	5%	.	.
COc1ccc(C(c2c(C)[nH]n(-c3ccccc3)c2=O)c2c(C)[nH]n(-c3ccccc3)c2=O)cc1OC	2.7µM*	3%	2%	-8%	15%	38%
SMILES	PLK1 PBD inh	GLS inh	Mito fusion yeast	VDR inh	PKM2 act	KAT2A inh
CN(C)CCCNc1c2c(nc3ccccc13)CCC2	27µM*	39%	-2%	-28%	.	-6%
CC(C#N)(NC(=O)CN1CCN(S(=O)(=O)c2cccc(F)c2)CC1)C1CC1 (stereo not given)	-12%	0%	.	.	.	.
COc1ccc(N/N=C(/C#N)S(=O)(=O)C(C)(C)C)cc1	-9%	0%	3%	13%	5%	-1%
CC(C)C[C@@H](CN)NC(=O)c1nc[nH]c1C(=O)N[C@@H](Cc1ccccc1)C(=O)CNC[C@H](C)NC(=O)c1nc[nH]c1C(=O)N[C@@H](CC(C)C)C(=O)O	-27%	7%	.	-22%	.	.
O=C(O)Cc1cccc(=O)c(O)c1C(=O)O	?	2.2µM*	.	11%	.	.
Cn1c(CSc2nc3ccccc3s2)n[nH]c1=S	30µM*	7%	2%	25%	2%	0%
O=C(O)c1ccc2c(c1)C(=O)N(c1ccc(OCc3ccccc3)cc1)C2=O	-12%	-1%	3%	11%	-1%	-16%
Cc1c(F)cccc1NS(=O)(=O)c1ccc2c(c1)c(=O)n(C)c(=O)n2C	-1%	3%	-20%	7%	3.5µM*	-6%
O=C(N/N=C/c1ccco1)c1cccc(N2Cc3ccccc3C2)c1	27µM*	-16%	1%	?	5%	-15%
O=C(COc1ccc2ccccc2c1)Nc1ccc(Br)cc1C(=O)O	?	3%	-2%	-9%	-1%	?
COc1cc(/C=C(/C#N)C(=O)Nc2ccccc2)ccc1OCc1ccc(C(=O)O)cc1	?	-4%	-6%	-3%	-3%	-17%
Cc1noc(/C=C/c2ccco2)c1S(=O)(=O)N1CCC(C(=O)N2CCc3ccccc3C2)CC1	-7%	0%	1%	20%	20µM*	?
COC(=O)c1ccccc1CSc1nsc(C)c1C#N	13µM*	-12%	21%	-25%	.	-1%
COCCCNC1=C(Cl)C(=O)c2ccccc2C1=O	-16%	9%	-1%	19%	-7%	0%
CNc1ccc2ncc(-c3cccc(C(=O)N(C)C)c3)n2n1	-13%	-11%	.	.	.	.
Cc1nc2ccccc2c2oc(C(=O)N3CCN(c4ccc([N+](=O)[O-])cc4)CC3)cc12	1%	-22%	4%	5%	.	1%
Cn1c(-c2ccsc2)c(-c2cccs2)c2cc(Br)ccc21	2%	-9%	5%	9%	.	20µM*
CCc1ccc(NC(=O)c2sc3nc(C)cc(C)c3c2NC(=O)c2ccccc2)cc1	.	-16%	.	2%	.	2%
COC(=O)c1ccc(-c2nc3cc(Cl)c(N)cc3s2)cc1	0%	-4%	-3%	16%	2%	0%
COCCCN(C(=S)Nc1cc(Cl)cc(Cl)c1)C(C)c1ccccn1 (stereo not given)	17µM*	9%	13%	?	5%	-4%
COc1cc(/C=C2\N=C3CCCCCN3C2=O)ccc1O	65%	-1%	-3%	-5%	3%	-6%
